# From PubChem BioAssay AID485346 (Sanford-Burnham Center for Chemical Genomics, 2010)
# Hit rate of the full screen: of about 330,000 compounds, about 10,000 (3%) were called active. The entries come from a sample that favours actives as a whole. Values without a mark were called inactive.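 The calls were made as follows: active = inhibition of at least 50% at 8 µM in the primary screen; inactive = the rest.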
# Target: Protein Mdm4 (Homo sapiens) + E3 ubiquitin-protein ligase Mdm2 (Homo sapiens) (UniProt O15151+Q00987)
# Sequence (O15151 whole entry, looked up): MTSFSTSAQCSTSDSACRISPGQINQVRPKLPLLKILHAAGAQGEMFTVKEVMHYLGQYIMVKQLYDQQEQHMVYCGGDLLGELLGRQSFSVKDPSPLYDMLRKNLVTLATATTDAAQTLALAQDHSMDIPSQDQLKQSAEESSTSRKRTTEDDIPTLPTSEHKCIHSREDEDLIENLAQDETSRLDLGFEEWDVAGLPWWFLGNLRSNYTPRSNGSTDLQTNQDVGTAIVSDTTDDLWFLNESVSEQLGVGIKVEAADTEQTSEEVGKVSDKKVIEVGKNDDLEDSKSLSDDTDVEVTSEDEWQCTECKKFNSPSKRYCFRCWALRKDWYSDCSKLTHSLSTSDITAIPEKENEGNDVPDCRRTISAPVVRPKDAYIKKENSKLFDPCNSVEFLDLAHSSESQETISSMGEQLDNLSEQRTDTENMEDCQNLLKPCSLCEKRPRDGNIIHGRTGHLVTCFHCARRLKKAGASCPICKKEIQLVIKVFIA
# Sequence (Q00987 whole entry, looked up): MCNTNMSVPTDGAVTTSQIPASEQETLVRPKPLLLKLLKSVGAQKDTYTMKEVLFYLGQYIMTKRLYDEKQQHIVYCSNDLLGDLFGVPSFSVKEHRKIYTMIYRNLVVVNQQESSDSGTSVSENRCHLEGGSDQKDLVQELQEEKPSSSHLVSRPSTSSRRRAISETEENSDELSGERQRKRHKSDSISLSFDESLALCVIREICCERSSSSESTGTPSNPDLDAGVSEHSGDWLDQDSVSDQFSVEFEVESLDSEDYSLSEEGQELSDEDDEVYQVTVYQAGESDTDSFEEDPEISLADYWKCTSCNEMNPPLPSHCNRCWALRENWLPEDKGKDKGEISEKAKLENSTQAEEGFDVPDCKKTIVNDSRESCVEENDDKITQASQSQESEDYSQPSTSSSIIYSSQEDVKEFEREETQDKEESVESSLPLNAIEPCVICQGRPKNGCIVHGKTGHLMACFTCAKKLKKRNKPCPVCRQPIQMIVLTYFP
# Test: disruptors of Mdm2/MdmX RING complex – cell-based, luminescence, split luciferase, SaOS-2, uHTS, primary screen (AID 485346)
# Conditions: SaOS-2 split-luciferase Mdm2/MdmX complementation, at 8 µM, hits give high values
row,Compound,inhibition
1,COc1ccc(-c2nc(-c3ccccc3)no2)c(OC)c1,58.4% (active)
2,Cc1cccc(NC(=S)NCc2ccc3[nH]c4c(c3c2)CCCC4)c1,63.6% (active)
3,CCc1noc(C)c1C(=O)Nc1nc2ccc(OC)cc2s1,0.6%
4,COC(=O)c1cc(OC)ccc1-c1ccc(OC)cc1,21.1%
5,O=C(Cc1ccc2c(c1)CCCC2)Nc1ccccc1Cl,-28.4%
6,O=C(Nc1ccc(N2CCN(C(=O)C3CC3)CC2)cc1)c1cccs1,-10.3%
7,O=C(c1cc(=O)c2ccccc2o1)N1CCN(c2ccccc2)CC1,17.2%
8,CS(=O)(=O)N(CC(=O)Nc1ccc(Cl)c(Cl)c1)C1CCCCC1,11.5%
9,CCOC(=O)CSc1nncc2ccc(OC)c(OC)c12,0.893%
10,COc1ccccc1-n1nnnc1SCC(=O)NC(=O)Cc1ccccc1,-11.3%
11,Cc1ccc(S(=O)(=O)N2CCCCC2)cc1C(=O)N1CCN(CCO)CC1,18.6%
12,CCCC[C@@H]1CN=C(N)N1CCCC,16.5%
13,CCCCn1ccnc1C(=O)c1cccc(S(=O)(=O)N2c3ccccc3CC2C)c1 (stereo not given),55.3% (active)
14,Cc1noc(C)c1S(=O)(=O)Nc1ccc(C(=O)N2CCN(c3ccc(F)cc3)CC2)cc1,16.2%
15,CN(C)c1nc2n(c(=O)n1)CCO2,-0.85%
16,COc1nnc(-c2ccc(C)c(S(=O)(=O)N(C)C)c2)c2ccccc12,13.5%
17,Cc1ccc(-c2nc(C)sc2CC(=O)OCC(=O)Nc2c(F)cccc2F)cc1,7.55%
18,CCOc1ccc(-n2cnc3c(=O)[nH]c(N)nc32)cc1,-4.14%
19,CCCCn1c(N)c(N(CCOC)C(=O)c2cccc(OCc3ccccc3)c2)c(=O)[nH]c1=O,-6.7%
20,COc1cc(N=Cc2c(O)[nH]c3ccccc23)cc(OC)c1OC,80.2% (active)
21,CCCn1nc(C(=O)NNC(=O)CSCC(=O)Nc2cc(C)on2)c2ccccc2c1=O,-23.6%
22,Cc1ccc(S(=O)(=O)c2c(COC(=O)c3cccc(Cl)c3)c(-c3ccccc3)nn2C)cc1,7.27%
23,COc1ccc(-c2nc3c(s2)CCc2onc(-c4ccc(OC)cc4)c2-3)cc1,1.93%
24,O=C(Nc1cc(Cl)cc(Cl)c1)C(NCCCO)c1ccccc1 (stereo not given),14.1%

row,Compound,inhibition
1,COCCCNC(=O)CN1CCN(Cc2ccccc2Cl)C1=O,-6.08%
2,COC(=O)C1C(=O)NCC1c1ccc(C)cc1 (stereo not given),13%
3,Cc1ccc(C)c(C(=O)N2CCC(n3nccc3NC(=O)C3CC3)CC2)c1,13.7%
4,O=C(CNC(=O)Cc1ccccc1)N=Nc1c(O)[nH]c2ccc(Br)cc12,37.6%
5,CN(C)c1ccc(C(CNC(=O)c2ccc(F)cc2)c2c[nH]c3ccccc23)cc1 (stereo not given),3.11%
6,COc1ccc(/C=C2\SC(=S)N(CCCC(=O)NC3CCCC3)C2=O)cc1OC,42.6%
7,Cc1c(Br)c([N+](=O)[O-])nn1CC(=O)Nc1sc2c(c1C(=O)OC(C)C)CCC(C)C2 (stereo not given),23.2%
8,O=C(NCC1CCCO1)c1cc2c([nH]c3ccccc32)c(-c2ccc(F)cc2)n1 (stereo not given),69.3% (active)
9,O=C1[C@H]2[C@@H](c3ccc(Cl)cc3)N3C(=O)N(c4cccc(F)c4)C(=O)[C@@]3(Cc3ccccc3)[C@H]2C(=O)N1C1CCCCC1,4.69%
10,O=C(Cn1ccc2cc(S(=O)(=O)N3CCCC3)ccc21)NCc1ccccc1,12.6%
11,CC(NC(=O)c1ccccc1F)c1cccc2ccccc12 (stereo not given),3.89%
12,O=C(CCCCCn1c(=S)[nH]c2cc3c(cc2c1=O)OCO3)N1CCN(c2ccc(F)cc2)CC1,53.5% (active)
13,O=C(C[C@H]1C[C@H](C(=O)N2CCOCC2)[C@@]2(CCC3CCCC3)c3[nH]c4ccc(Cl)cc4c3CCN2C1=O)NCc1ccco1,49.9%
14,O=C(CCc1ccc(S(=O)(=O)N2CCOCC2)cc1)NN=C1CCCCCCC1,21.1%
15,Cc1nc(NC(=O)c2cccc(Cl)c2)sc1-c1csc(Nc2cccc(Cl)c2)n1,-2.75%
16,COc1ccc(CN2CCN(C(=O)CCC(=O)Nc3nnc(C(C)C)s3)CC2)cc1F,16.8%
17,Cc1cc(C)n2nc(C(=O)OCC(=O)N(CCC#N)c3ccc(F)cc3)nc2n1,11.4%
18,COc1cccc2sc(N(CCCN(C)C)C(=O)C(c3ccccc3)c3ccccc3)nc12,92.5% (active)
19,CC(Sc1nnc(-c2ccccc2F)n1C1CC1)C(N)=O (stereo not given),2.33%
20,COCCCNC(=S)NC(=O)c1ccccc1,-18.2%
21,Cc1noc(C)c1-c1ccc2ncnc(NC(C)c3ccco3)c2c1 (stereo not given),83.9% (active)
22,COc1cccc(/C=N/Nc2cc(C)nc(-c3ccccc3O)n2)c1O,93.4% (active)
23,Cc1ccc(S(=O)(=O)N(CC(=O)N/N=C/c2ccc(F)cc2)c2cccc3cccnc23)cc1,4.5%
24,Cc1cccc(C(=O)Nc2ccc(C(=O)N/N=C/c3cccc(C)n3)cc2)c1,8.86%

row,Compound,inhibition
1,CN(c1ccc2nc3ccccc3c(=O)n2n1)C1CCCCC1,90.5% (active)
2,Cc1oc2c(c1C(=O)N1CCOCC1)C(=O)c1ccccc1C2=O,53.6% (active)
3,CC(=O)c1ccc(S(=O)(=O)N2CCN(C(=O)/C=C/c3ccc4ccccc4n3)CC2)cc1,79.9% (active)
4,COC(=O)c1sc(SC)c(S(=O)(=O)C(C)C)c1N/N=C(\C#N)S(=O)(=O)c1ccccn1,9.73%
5,O=C(Nc1ccc2c(c1)OCCO2)c1cnccn1,-7.26%
6,COCc1[nH]nc2c1C(C1C=CCCC1)C(C#N)=C(N)O2 (stereo not given),23.8%
7,O=C(CNS(=O)(=O)c1cccc(C(F)(F)F)c1)Nc1ccccc1F,-4.5%
8,COc1cc(C2C(C#N)=C(N)Oc3n[nH]c(-c4ccccn4)c32)cc(OC)c1OC (stereo not given),1.17%
9,Cc1occc1-c1nnc(SCC(=O)NC2(C#N)CCCC2)n1C,22.7%
10,O=C(C[C@H]1C/C=C\C[C@@H](NC(=O)OCC2c3ccccc3-c3ccccc32)C(=O)O[C@@H](c2ccccc2)CNC1=O)N[C@H](CO)Cc1ccccc1,99.8% (active)
11,CCOc1cc2[nH]c(=S)n(Cc3ccc(C(=O)NCCOC)cc3)c(=O)c2cc1OCC,19.2%
12,N#Cc1ncc(C(F)(F)F)cc1Oc1cccnc1,-4.54%
13,O=C(NCc1cccnc1)c1ccccc1NC(=O)c1c(F)cccc1F,12.2%
14,CC(C)n1cnc2c(NCc3ccccc3)cc(N[C@@H](CO)Cc3ccccc3)cc21,93.5% (active)
15,Cc1ccc(-n2c(=O)cc(N3CCN(Cc4ccccc4)CC3)[nH]c2=O)cc1,27.6%
16,Cc1cc(C)nc(SCC(=O)N(C)C)n1,-9.55%
17,COc1ccc(C(=O)ON=C2c3ccccc3-c3ccccc32)cc1OC,7.13%
18,CC(Nc1nc(N2CCOCC2)nc2ccccc12)c1ccccc1 (stereo not given),-0.119%
19,CN(C)CCCn1c(=O)n(Cc2ccccc2)c(=O)c2c3c(sc21)CCCCC3,61.8% (active)
20,Cc1ccc(C(=O)NN(CCC#N)C2=NS(=O)(=O)c3ccccc32)cc1,6.64%
21,CC[C@]1(C(=O)OC)[C@H]2C(=O)N(Cc3ccccc3)C(=O)[C@H]2[C@H]2CN=C(SCc3ccc(Cl)cc3)N21,99.6% (active)
22,CCO[C@H]1OC(C(=O)O)=C[C@@H](C2CCCCC2)[C@@H]1CCCO,-5.58%
23,O=C(c1cccs1)N(Cc1cc2ccccc2[nH]c1=O)CC1CCCO1 (stereo not given),-37.5%
24,c1ccc2c(NCC3CCCO3)nc(-c3ccncc3)nc2c1 (stereo not given),-16.8%

row,Compound,inhibition
1,CC1O[C@@H](OC2C(O)C(C)O[C@H](OC(=O)[C@]34CCC(C)(C)C[C@H]3C3=CCC5[C@@]6(C)CC(O)C(O[C@@H]7OC(CO)C(O)[C@@H](O)[C@@H]7O)[C@@](C)(C(=O)O)C6CC[C@@]5(C)[C@]3(CO)CC4)C2O[C@H]2OC(C)[C@@H](O[C@@H]3OCC(O[C@@H]4OC(CO)C(O)[C@H](O)C4O)[C@@H](O)[C@@H]3O)[C@H](O)C2O)C(O)C(O)C1O (stereo not given in full),-20.6%
2,OCCNc1nc(Nc2ccc(Cl)c(Cl)c2)nc2ccccc12,80.6% (active)
3,Cc1cccc(N2Cc3ccccc3C2=NC(=O)c2ccc(Cl)nc2)c1,1.07%
4,CCCCN1CCNC1=S,27%
5,CC(=O)Nc1ccc(Nc2nc3c(S(=O)(=O)c4ccc(C)c(C)c4)nnn3c3ccccc23)cc1,23.4%
6,N#CCC(=O)N/N=C/c1cn(Cc2ccc3ccccc3c2)c2ccccc12,67.9% (active)
7,CC(C)CN1CCNC(=O)C1CC(=O)N(C)CC1CCOCC1 (stereo not given),11.5%
8,Cc1ccc(CC(=O)N(C)CC(=O)N(CC(C)C)c2c(N)n(CC(C)C)c(=O)[nH]c2=O)cc1C,-20.2%
9,O=C(CN1C(=O)C2C3CCC(C3)C2C1=O)Oc1ccc2ccccc2c1 (stereo not given),12%
10,CN(Cc1cccs1)C(=O)Cc1c[nH]c2ccccc12,-16.7%
11,N/C(=N\OC(=O)N1c2ccccc2Sc2ccccc21)c1ccc(Br)cc1,53.2% (active)
12,COC(=O)Cn1nc(-c2ccccc2)c2cc(Cl)ccc21,10.1%
13,O=C(CCc1ccccc1Cl)Nc1ccc(S(=O)(=O)Nc2nccs2)cc1,7.38%
14,CC(=O)N1C(=O)/C(=C2\SC(=S)N(NC(=O)c3ccc(O)cc3)C2=O)c2ccccc21,-4.31%
15,Cc1ccccc1CN1C(=O)c2ccccc2Sc2ccc(C(=O)NCCCN3CCOCC3)cc21,24.3%
16,Oc1ccc(N=Nc2nccs2)c(O)c1,53.8% (active)
17,Cc1cccc([C@H]2[C@@H]3C=CC[C@@H](C)[C@@H]3C(=O)N2Cc2ccccc2)c1,16.7%
18,COc1ccc(C(C(=O)NC2CCCC2)N(CCCO)C(=O)Cn2nnc(-c3ccc(C)o3)n2)cc1 (stereo not given),-6.39%
19,Cc1cc(NS(=O)(=O)c2ccc(NC(=O)c3cccc(OC(F)F)c3)cc2)nc(C)n1,-4.83%
20,O=C(CN1C(=O)c2cccc3cccc1c23)Nc1ccccc1,26.2%
21,CCN(CC)C(=O)Cn1cc(S(=O)(=O)CC(=O)NCc2ccc3c(c2)OCO3)c2ccccc21,15.5%
22,Cc1ccc(-c2csc(-c3cc(C)on3)n2)cc1,-47.3%
23,Cc1cccc(OC(C)C(=O)N2CCc3ccccc3C2)c1 (stereo not given),-5.47%
